# Screening data: PubChem, National Center for Advancing Translational Sciences (NCATS)
# Rows were chosen to be rich in hits. Some 2.7% of all compounds tested hit in one or more screens of this group.
# HepG2 tox – counter-screen for TGF-b inhibitors: cytotoxicity in HepG2 cells. HepG2 CAGA-GFP viability, ATP luminescence, 18 h. Potency, µM (titrated, usually from 46.1 µM), for the others: at the highest dose activity change, negative = cytotoxicity, most hits filed as cytotoxic. 410,000 tested, 0.76% active. AID 588856
#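 CellTiter-Glo luminescence gave cytotoxicity after 18 hours at 37 degrees C. The cells were HepG2 CAGA-GFP in 1% FBS DMEM, stimulated with 500 pg/mL TGF-beta after compound addition. %Activity was normalised to no-cell wells (complete cell-killing) and DMSO (no toxicity), and curves were fitted and classified.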
# ATXN2 expr inh – inhibitors of ATXN2 expression | HEK-293 ATXN2-luciferase reporter, luminescence, 24 h | Potency, µM (titrated, usually from 57 µM), for inactives: top-dose activity change, negative = inhibition, hits mostly inhibitors | 360,000 tested, 0.72% active; note: % is set by controls: 0 for no effect and ±100 for the full control effect; nearly all actives have a fitted effect of over 55% in size
#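 qHTS (up to 57 uM final) was run with 24 h compound exposure of reporter cells at 37 °C. Each well was multiplexed: SteadyGlo luminescence measured ATXN2-luciferase expression after a fluorogenic Gly-Phe-AFC viability readout (25 uM final).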
# TGFb SMAD3 inh – inhibitors of TGF-b signaling. HepG2 CAGA-GFP TGF-b/SMAD3 reporter, GFP fluorescence, 18 h; TGF-beta stimulated, 500 pg/mL final. Potency, µM (highest dose often 46.1 µM), for inactives: at the highest dose activity, negative = inhibition, most hits filed as inhibitors. 410,000 tested, 1.2% active; note: % is set by controls: 0 for no effect and ±100 for the full control effect; nearly all actives have a fitted effect of over 65% in size
#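 HEPG2 CAGA-GFP cells (1000/well, DMEM with 1% FBS) were pre-incubated 2 h at 37 degrees C, given compound by pin tool, then stimulated with TGF-beta at 500 pg/mL final for 18 h before per-cell GFP fluorescence imaging.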
# S2 tox – viability counter-screen for ATXN expression inhibitors; 400,000 tested, 0.49% active; S2 cells (HEK-293 line with an ATXN2-luciferase reporter) viability, CellTiter-Fluor protease fluorescence, 24 h; Potency, µM (highest dose often 56.7 µM), actives largely listed as cytotoxic; note: nearly all actives have a fitted effect of over 40% in size
# 12-LOX inh – ALOX12 (human) lipoxygenase inhibition; P18054; purified 12hLO, xylenol orange hydroperoxide absorbance; Potency, µM (series often up to 108 µM), inactives show at the top dose activity change, negative = inhibition, hits mostly inhibitors; 580,000 tested, 1.1% active; AID 1671190; note: % is set by controls: 0 for no effect and ±100 for the full control effect
# Target sequence (P18054 whole entry, looked up): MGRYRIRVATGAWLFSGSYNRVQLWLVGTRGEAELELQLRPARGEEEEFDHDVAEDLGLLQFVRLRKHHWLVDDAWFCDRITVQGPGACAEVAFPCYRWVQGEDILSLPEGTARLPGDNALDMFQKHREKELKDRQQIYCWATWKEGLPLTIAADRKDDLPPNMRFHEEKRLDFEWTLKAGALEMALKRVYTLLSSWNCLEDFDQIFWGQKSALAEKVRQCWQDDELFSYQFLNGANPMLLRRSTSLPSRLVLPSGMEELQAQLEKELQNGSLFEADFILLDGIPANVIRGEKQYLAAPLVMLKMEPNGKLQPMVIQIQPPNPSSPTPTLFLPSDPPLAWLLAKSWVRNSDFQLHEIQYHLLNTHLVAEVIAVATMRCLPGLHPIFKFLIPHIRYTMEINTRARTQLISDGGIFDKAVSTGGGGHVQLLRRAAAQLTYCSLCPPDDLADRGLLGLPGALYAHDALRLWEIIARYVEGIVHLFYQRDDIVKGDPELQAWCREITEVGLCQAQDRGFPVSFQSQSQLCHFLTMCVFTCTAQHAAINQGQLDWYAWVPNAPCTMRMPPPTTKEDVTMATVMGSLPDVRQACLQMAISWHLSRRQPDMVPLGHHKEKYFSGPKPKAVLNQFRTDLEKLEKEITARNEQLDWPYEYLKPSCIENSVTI
#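 Hydroperoxide product was detected by ferrous iron/xylenol orange as the 573 to 405 nm absorbance ratio. Arachidonic acid at 40 uM (final) was turned over for 30 min at room temperature by 150 nM human 12hLO, pH 7.0 Hepes buffer, after 15 min compound preincubation.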
# Starred values were filed as active, the others as inactive; i = inactive; u = inconclusive; x = no result given; [ ] = another dose, or the depositor's remark. Calls come from the whole dose curve; as a rule, active = well fitted curve in the direction sought with a large enough effect; inconclusive = small, poorly fitted or top-dose-only effect, or another doubt; inactive = no such curve, though single readings can be large; an effect the other way counts as inactive or inconclusive. Potency is the fitted concentration of half-maximal effect.
SMILES,HepG2 tox,ATXN2 expr inh,TGFb SMAD3 inh,S2 tox,12-LOX inh
COCCCNCCOCCOc1ccc(Cl)cc1C(C)(C)C,11µM*,u,20µM*,u,u
CCN(Cc1ccccc1)S(=O)(=O)c1cc(C(=O)Nc2cc(Cl)cc(Cl)c2)ccc1F,-37%,x,5µM*,x,-29%
COc1cccc(C(=O)OCc2nc3ccccc3o2)c1O,x,x,x,x,1%
COC(=O)C1=C(C)N(Cc2ccc(C)cc2)C(=O)/C1=C\c1ccc(O)c(OC)c1,-21%,18%,19%,i,28µM*
CC(=O)c1ccc(S(=O)(=O)NCCC(=O)NC2CCC(C)CC2)cc1 (configuration not stated),x,x,x,x,6%
Nc1nc(CN2CCN(C(=O)c3ccc(Cl)c(Cl)c3)CC2)nc2ccccc12,x,x,x,x,38%
O=C(NCCCN1CCCC1)c1ccc2c(c1)N(Cc1cccc(Cl)c1)C(=O)c1ccccc1S2=O (configuration not stated),-38%,-18%,14%,i,-18%
Nc1cccc(C(=O)/C=C/c2ccc(F)cc2)c1,x,x,x,x,-12%
COc1ccc(OCCOC(=O)c2cc(=O)c3cc(Cl)ccc3o2)cc1,x,x,x,x,-7%
CC(C)CC(N)c1csc(Nc2ncccn2)n1 (configuration not stated),-23%,u,11µM*,u,25%
O=c1c2c([N+](=O)[O-])cc([N+](=O)[O-])cc2sn1Cc1ccccc1,16µM*,u,u,u,0.79µM*
CC(=O)c1ccc(-n2ccnc2)cc1,1%,-19%,26%,i,u
Cc1nccc(C(=O)NCC(O)c2ccccc2C(F)(F)F)n1 (configuration not stated),x,x,x,x,-4%
O=C(Nc1ccon1)c1sc2cccc(Cl)c2c1Cl,x,x,x,x,1%
CC(C)COc1ccc(C(=O)Nc2nonc2-c2ccc(OC(C)C)cc2)cc1,x,x,x,x,30%
COc1ccc(N(CC(=O)NCc2ccc(Cl)cc2)S(=O)(=O)c2c(C)nn(C)c2C)cc1,2%,7%,-5%,i,40µM*
Cc1cc(NC(=O)C(C)C)cc(-c2nc3ccccc3o2)c1O,x,x,x,x,-5%
O=C(N/N=C\C=C\c1ccco1)c1cc(-c2ccc3ccccc3c2)n[nH]1,-21%,x,-22%,u,40µM*
O=C(C1CCCCC1)N1CCC2(CC1)CC(N(Cc1ccc(F)cc1)C1CC1)CCO2 (configuration not stated),x,x,x,x,32%
COc1ccc(N(C(=O)Cc2cccs2)C(C(=O)NC2CCCC2)c2ccncc2)cc1OC (configuration not stated),0%,-7%,18%,i,18%
CCCCn1c2nc3ccccc3nc2c2c(=O)n(CCC(C)C)cnc21,-1%,-1%,-1%,i,-8%
O=C(COc1ccc(Cl)cc1Cl)Nc1ccccn1,-38%,2.8µM*,8%,i,-10%
O=C(CSc1cccc2cccnc12)Nc1cccc(S(=O)(=O)N2CCOCC2)c1,-25%,-22%,0%,i,-5%
C#CC(=O)N(c1cccc(OC)c1)C(C(=O)NC1CCCC1)c1cccs1 (configuration not stated),8.9µM*,1.6µM*,22µM*,1.6µM*,-5%
Cc1ccc(C)c(N2CCN(C(=O)C3CCN(C(=O)c4cc5sccc5n4C)CC3)CC2)c1,-19%,x,10µM*,x,7%
SMILES,HepG2 tox,ATXN2 expr inh,TGFb SMAD3 inh,S2 tox,12-LOX inh
Cc1ccc(-c2nc(N3CCN(C)CC3)c3ccccc3n2)cc1,-39%,x,-8%,u,-34%
CN(C)Cc1cccc(-c2cc3c(ccn3Cc3ccncc3)c(N3CCOCC3)n2)c1,x,x,x,x,17%[176 µM]
Cc1cccc(N2CCN(CCCNC(=O)C3CCCN(c4ncnc5c4nc4n5CCCCC4)C3)CC2C)c1 (configuration not stated),-21%,25µM*,u,18µM*,-2%
Brc1ccc2nc(-c3ccco3)c(CC3CCCCC3)n2c1,-31%,-5%,11µM*,i,16µM*
CCCCN(C)c1nc(-c2ccco2)c2c(c1C#N)CC(C)(C)OC2,-48%,22µM*,u,i,40µM*
CCCCN(CC)CCCNC(=O)c1ccc2c(c1)N(Cc1ccc(C)cc1)C(=O)c1ccccc1S2,11µM*,x,14µM*,x,u
COc1ccc(C)cc1Nc1n[n+](-c2ccccc2)c(-c2cc(OC)c(OC)cc2Br)s1,-22%,u,u,22µM*,40µM*
Cc1ccc(S(=O)(=O)/N=C2\C=C(NS(=O)(=O)c3ccccc3)C(=O)c3ccccc32)c(C)c1,10%,-4%,6%,i,u
Cc1ccc2[nH]c3c(=O)n(CC(=O)N(CCN(C)C)Cc4ccccc4)ncc3c2c1,-72%,0%,11µM*,i,u
Clc1ccc(-c2nc3cnccn3c2Nc2ccc3c(c2)OCO3)cc1,-27%,-28%,u,i,u
Cc1ccc2nc(-c3ccc(C)c(NC(=O)c4cc([N+](=O)[O-])ccc4N4CCOCC4)c3)oc2c1,x,x,x,x,-8%
CCc1nnc(NC(=O)c2nc(S(=O)(=O)Cc3cccc(C)c3)ncc2Cl)s1,22µM*,u,11µM*,u,2%
CC(=O)c1cccc(NC(=O)c2cccc(N3C(=O)c4ccccc4C3=O)c2)c1,2.8µM*,-4%,1%,i,u
COCC(=O)NNC(=S)NCc1ccc(C)cc1,x,x,x,x,-2%
O=C(NCc1ccccc1)c1nc(-c2ccc(Cl)cc2)n2c1CCCCC2,-5%,-29%,11µM*,u,-45%
Cc1c(Cc2ccccc2)sc(NC(=O)Cc2ccccc2)c1C(N)=O,2%,-20%,-14%,i,16µM*
COc1cccc(C(=O)N2CCC3(CC2)NC(=O)N(c2ccc(F)cc2)N3)c1OC,x,x,x,x,4µM*
O=C(CC1(C(=O)O)CCCCCC1)Nc1ccccc1NS(=O)(=O)c1ccc(F)cc1,x,x,x,x,15%
COc1ccc(C)cc1NC(=O)CNC(=O)CNc1ccc(F)c(NC(C)=O)c1,x,x,x,x,-14%
CCCOc1ccc(C(=O)Nc2ccc(S(=O)(=O)NC3=NCCCCC3)cc2)cc1,0.32µM*,-21%,0%,i,-11%
COc1ccc2nc(COC(=O)c3cccs3)c(C(C)=O)[n+]([O-])c2c1,3%,x,8%,i,32µM*
Cc1cccc(OCC(=O)Nc2onc3c2CC(C)CC3)c1 (configuration not stated),x,x,x,x,10%
CC1(C(=O)NS(=O)(=O)c2cccc(Cl)c2)CCN1C(=O)c1cccc(F)c1 (configuration not stated),-10%,-2%,2%,i,-1%
COc1cccc(Nc2nc(N)nc(CCl)n2)c1,-40%,u,u,u,154%
COC(=O)c1ccccc1NC(=S)NC(=O)c1cccc2ccccc12,-10%,28%,u,i,32µM*
CCn1nc(C(=O)OCCOc2ccc(OC)cc2)c2ccccc2c1=O,x,x,x,x,-4%
Cc1oc2c(c1C(=O)N1CCN(C3CCCC3)CC1)CN(Cc1cccc(F)c1)CC2,x,x,x,x,8.9µM*
COc1ccc2nc(SCC(=O)N3N=C(c4ccco4)CC3c3cccs3)[nH]c2c1 (configuration not stated),x,x,x,x,0%
CCOC(=O)C1=C(c2ccccc2)NC(=S)NC1c1cc([N+](=O)[O-])ccc1OC (configuration not stated),-6%,-18%,-20%,i,40µM*
